Some of the results follow. The hit rate among all sequences tested is not known here.
Target: furin, P09958
Test: furin cleavage Z-score vs untreated control; higher = more cleavage, active = 3.5 or more, inactive = 1 or less, 8 variable residues between constant flanks
Method in brief: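 Furin cleavage was scored on 8-mer peptides joined to a cDNA oligonucleotide and bound to magnetic beads at the N-terminus. Digestion with purified furin (1:10 enzyme:substrate, 0.01 ml, 50 mM HEPES pH 7.5, CaCl2, NaCl) lasted 7.5, 15 or 30 min. Freed DNA was tagged with adapters by PCR, sequenced and counted; the cleavage Z-score is the lowess-adjusted log count versus furin-free reactions, scaled by median absolute deviation.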

furin, P09958, sequence (P09958 whole entry): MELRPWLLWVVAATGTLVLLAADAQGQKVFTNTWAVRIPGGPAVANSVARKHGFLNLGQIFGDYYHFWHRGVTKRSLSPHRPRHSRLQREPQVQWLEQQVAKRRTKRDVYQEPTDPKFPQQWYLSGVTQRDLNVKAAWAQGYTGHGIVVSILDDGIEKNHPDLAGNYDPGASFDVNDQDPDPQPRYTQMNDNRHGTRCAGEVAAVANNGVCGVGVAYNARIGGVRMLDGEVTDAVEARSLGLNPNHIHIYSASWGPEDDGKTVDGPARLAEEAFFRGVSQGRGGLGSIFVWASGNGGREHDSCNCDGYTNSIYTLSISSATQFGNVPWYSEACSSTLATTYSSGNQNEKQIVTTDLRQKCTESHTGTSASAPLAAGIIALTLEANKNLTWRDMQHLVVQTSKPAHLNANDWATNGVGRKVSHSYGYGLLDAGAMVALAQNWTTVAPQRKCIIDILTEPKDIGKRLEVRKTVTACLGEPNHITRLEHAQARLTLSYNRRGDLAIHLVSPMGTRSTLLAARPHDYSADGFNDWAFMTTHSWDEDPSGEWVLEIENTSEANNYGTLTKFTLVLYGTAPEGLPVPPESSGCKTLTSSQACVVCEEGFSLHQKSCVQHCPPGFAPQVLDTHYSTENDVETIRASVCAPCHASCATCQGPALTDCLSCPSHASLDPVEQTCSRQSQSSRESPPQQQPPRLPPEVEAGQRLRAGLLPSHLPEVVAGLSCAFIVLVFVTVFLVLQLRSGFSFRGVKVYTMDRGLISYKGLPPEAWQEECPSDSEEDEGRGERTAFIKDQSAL

Sequence	furin cleavage Z-score (7.5 min)	furin cleavage Z-score (15 min)	furin cleavage Z-score (30 min)
CAVVWCSMSYAGNASASA [HC2028]	0.181 (inactive)	0.241 (inactive)	0.133 (inactive)
CAVQYLYGVGAGNASASA [HC510]	-0.596 (inactive)	-1.07 (inactive)	-0.127 (inactive)
CANEECSQHLAGNASASA [HC1681]	0.726 (inactive)	1.58	-0.0685 (inactive)
CATTPCSMSWAGNASASA [HC1886]	0.125 (inactive)	0.0823 (inactive)	0.51 (inactive)
CADLEDRDRSAGNASASA [HC487]	-0.326 (inactive)	-1.64 (inactive)	-1.38 (inactive)
CAGSSREVRSAGNASASA [FS-29]	2.81	4.54 (active)	4.54 (active)
CAAPVRRDRSAGNASASA [FS-977]	6.44 (active)	6.02 (active)	5.28 (active)
CAGSSRRRRSAGNASASA [FS-1334]	9.7 (active)	10.8 (active)	6.42 (active)
CAGSSRLDRSAGNASASA [FS-1208]	1.21	1.38	0.97 (inactive)
CAFSSREERSAGNASASA [FS-589]	-0.625 (inactive)	-0.927 (inactive)	-2.43 (inactive)
CASDFRRRRSAGNASASA [FS-868]	9.07 (active)	7.71 (active)	7.52 (active)
CALEQALDCEAGNASASA [HC1590]	-1.94 (inactive)	0.416 (inactive)	-0.45 (inactive)
CAGLVPRGSAAGNASASA [TR1]	0.366 (inactive)	-0.466 (inactive)	-0.254 (inactive)
CAMEEQSQHLAGNASASA [HC19]	0.113 (inactive)	0.699 (inactive)	0.674 (inactive)
CAAIPLEVIKAGNASASA [HC850]	-0.209 (inactive)	0.792 (inactive)	-0.386 (inactive)
CALQRRKKKGAGNASASA [FS-1643]	-0.863 (inactive)	-0.718 (inactive)	0.433 (inactive)
CAGFRRFKRSAGNASASA [FS-240]	8.1 (active)	5.19 (active)	7.05 (active)
CAGFRRSMDQAGNASASA [FS-2860]	-0.496 (inactive)	-0.187 (inactive)	0.074 (inactive)
CANQLRVKRSAGNASASA [FS-554]	5.48 (active)	5 (active)	3.97 (active)
CAPSRRVKRSAGNASASA [FS-1149]	8.11 (active)	7.59 (active)	5 (active)
CALQRRVKRSAGNASASA [FS-1463]	3.17	3.78 (active)	1.92
CAPTHYVPESAGNASASA [HC1126]	1.82	-1.79 (inactive)	0.876 (inactive)

Sequence	furin cleavage Z-score (7.5 min)	furin cleavage Z-score (15 min)	furin cleavage Z-score (30 min)
CAEVVTSAWVAGNASASA [HC2203]	-1.33 (inactive)	-0.0621 (inactive)	-0.753 (inactive)
CASTTSRSACAGNASASA [HC1390]	0.133 (inactive)	-0.0614 (inactive)	-0.754 (inactive)
CALAGLSTLPAGNASASA [HC1048]	0.519 (inactive)	1.63	0.445 (inactive)
CALKATCTANAGNASASA [HC1266]	0.615 (inactive)	2.96	1.42
CARTGKVKRSAGNASASA [FS-497]	10.7 (active)	9.35 (active)	8.07 (active)
CACWRRMKRSAGNASASA [FS-1113]	9.77 (active)	10.5 (active)	7.93 (active)
CAKLFRVKRSAGNASASA [FS-1220]	11.7 (active)	10.7 (active)	8.14 (active)
CAECYDAGCAAGNASASA [HC920]	-0.745 (inactive)	0.00773 (inactive)	-0.466 (inactive)
CAGCPLPPPKAGNASASA [HC1317]	0.693 (inactive)	-0.374 (inactive)	-0.0504 (inactive)
CAVVPRGVNLAGNASASA [TR7]	1.05	-0.803 (inactive)	1.14
CAMEERSQHLAGNASASA [HC10]	-0.0717 (inactive)	-0.428 (inactive)	1.49
CALYREFDEMAGNASASA [HC1011]	0.989 (inactive)	0.494 (inactive)	-1.47 (inactive)
CALSPRVKRIAGNASASA [FS-687]	8.46 (active)	10.4 (active)	8.69 (active)
CAVSPRVKRRAGNASASA [FS-1105]	6.42 (active)	5.9 (active)	5.56 (active)
CALSPRTFHPAGNASASA [TR5]	-0.266 (inactive)	0.174 (inactive)	-0.959 (inactive)
CAGDKRVKRRAGNASASA [FS-159]	8.54 (active)	8.95 (active)	8.22 (active)
CAGDSRVMRWAGNASASA [FS-591]	0.599 (inactive)	-0.204 (inactive)	0.578 (inactive)
CAGDKELRTGAGNASASA [EK10]	-0.528 (inactive)	-3.59 (inactive)	-0.0871 (inactive)
CALSPRPISYAGNASASA [HC737]	0.872 (inactive)	0.348 (inactive)	0.915 (inactive)
CAVSPRVKRPAGNASASA [FS-1104]	-1.44 (inactive)	-0.535 (inactive)	-0.559 (inactive)
CALVHRVKRRAGNASASA [FS-274]	13 (active)	14.7 (active)	10.7 (active)
CAVSPTHYVPAGNASASA [HC1125]	0.189 (inactive)	0.58 (inactive)	-0.874 (inactive)
